PubChem BioAssay
Records with an inconclusive call do not appear. Activity calls are given as the source filed them.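 Rule for the calls, unless noted: active = normalized viability below 100% at a tested concentration; inactive = the rest.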

What was measured:
[1] = viability loss in pontine glioma line – cell-based, SU-DIPG-XVII, MIPE5.0, CellTiter-Glo, qHTS, dose response (AID 1347060; cut-off not given, nearly all actives have AC50 up to about 26 µM;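 for AC50: cells exposed to compound for 48 hours before viability readout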); conditions: CellTiter-Glo ATP luminescence
[2] = viability loss in pontine glioma line – cell-based, SU-DIPG-XIII, MIPE4.0, CellTiter-Glo, qHTS, dose response (AID 1347061; cut-off not given, nearly all actives have AC50 up to about 37 µM;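 note: cells exposed to compound for 48 hours before readout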); conditions: CellTiter-Glo ATP luminescence
[3] = viability loss in pontine glioma line – cell-based, JHH-DIPG-1, MIPE4.0, CellTiter-Glo, qHTS, dose response (AID 1347062; cut-off not given, nearly all actives have AC50 up to about 27 µM;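 for AC50: cells exposed to compound for two days before readout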); conditions: JHH-DIPG-1 viability, CellTiter-Glo ATP luminescence
[4] = viability loss in pontine glioma line – cell-based, SU-DIPG-IV, MIPE4.0, CellTiter-Glo, qHTS, dose response (AID 1347063; cut-off not given, nearly all actives have AC50 up to about 30 µM;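 note: compound exposure lasted 48 hours before the viability readout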); conditions: CellTiter-Glo ATP luminescence
[5] = viability loss in pontine glioma line – cell-based, SU-DIPG-XIII, MIPE5.0, CellTiter-Glo, qHTS, dose response (AID 1347064; cut-off not given, nearly all actives have AC50 up to about 23 µM;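 for AC50: cells exposed to compound for 48 hours before the viability read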); conditions: CellTiter-Glo ATP luminescence
[6] = viability loss in pontine glioma line – cell-based, SU-DIPG-XXV, MIPE5.0, CellTiter-Glo, qHTS, dose response (AID 1347065; cut-off not given, nearly all actives have AC50 up to about 26 µM;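 note: cells exposed to compound for 48 hours before ATP readout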); conditions: CellTiter-Glo ATP luminescence
[7] = JHH-DIPG-1 glioma cell viability, MIPE5.0 library, CellTiter-Glo luminescence, qHTS (AID 1347067; cut-off not given, nearly all actives have AC50 up to about 26 µM;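 note: cells exposed to compound for 48 hours before readout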); conditions: JHH-DIPG-1 glioma viability, CellTiter-Glo ATP luminescence
[8] = viability loss with induced miR-34 in A549 – imaging, A549 dox-inducible miR-34, nuclei and caspase counts, primary screen (AID 1347080;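 active = compounds whose cell count with miR-34 switched on is under 0.7 times the count with it off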); conditions: A549 miR-34 inducible, Hoechst nuclei count, 48 h
[9] = compounds altering HSF1 focus formation in cells – imaging, Selleck Cancer Library (AID 1347162; in the data active = plate-normalised HSF1 focus index below about 0.46); conditions: human cells, HSF1 nuclear foci imaging, at 10 µM; SSMD: measured here: HSF1 foci SSMD mean; cell count: measured here: cell number; plate-normalised HSF1 focus index: stronger effect = lower value
[10] = MELAS cybrid and Rieske KO viability enhancers – cell-based, MELAS cybrids, Rieske KO mouse fibroblasts, CellTiter-Glo, primary screen (AID 1508586;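 active = mean z-score across replicates of 1.96 or higher in either the MELAS or the Rieske mutant cell line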;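 note: z relative to plate mean and SD of compound and empty wells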); conditions: low glucose
[11] = drug combination growth inhibition, ovarian cancer – cell-based, oncology-focused library, rucaparib conditional, profiling panel (AID 1508598); conditions: patient-derived ovarian cancer cells, CellTiter-Glo viability, 144 h, stronger effect = lower value
[12] = growth inhibition of DIPG cells – cell-based, MIPE5.0 library, qHTS (AID 1347068; cut-off not given, nearly all actives have IC50 up to about 30 µM); conditions: SU-DIPG-XXV viability
[13] = growth inhibition of DIPG cells – cell-based, MIPE4.0 library, CellTiter-Glo luminescence, qHTS (AID 1347066; cut-off not given, nearly all actives have AC50 up to about 30 µM;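 note: cells exposed to compound for 48 hours before readout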); conditions: SU-DIPG-VI viability, CellTiter-Glo ATP luminescence
[14] = stronger effect = lower value, cell number ratio, induced over uninduced
[15] = measured here: relative caspase fold change +Dox/-Dox
[16] = measured here: total cells with miR-34 induction, stronger effect = lower value
[17] = measured here: total cells without miR-34 induction
[18] = MELAS cybrid survival, CellTiter-Glo 48 h, stronger effect = higher value
[19] = Rieske KO mouse fibroblast survival, CellTiter-Glo 72 h
[20] = at 0.000305 µM, OCI-C5x cells, with rucaparib 10 µM, 100% = cells with rucaparib alone
[21] = at 0.000305 µM, OCI-C5x cells, without rucaparib
[22] = at 0.000305 µM, OCI-P5x cells, with rucaparib 20 µM, 100% = cells with rucaparib alone
[23] = at 0.000305 µM, OCI-P5x cells, without rucaparib
[24] = at 0.00122 µM, OCI-C5x cells, with rucaparib 10 µM, 100% = cells with rucaparib alone
[25] = at 0.00122 µM, OCI-C5x cells, without rucaparib
[26] = at 0.00122 µM, OCI-P5x cells, with rucaparib 20 µM, 100% = cells with rucaparib alone
[27] = at 0.00122 µM, OCI-P5x cells, without rucaparib
[28] = at 0.00488 µM, OCI-C5x cells, with rucaparib 10 µM, 100% = cells with rucaparib alone
[29] = at 0.00488 µM, OCI-C5x cells, without rucaparib
[30] = at 0.00488 µM, OCI-P5x cells, with rucaparib 20 µM, 100% = cells with rucaparib alone
[31] = at 0.00488 µM, OCI-P5x cells, without rucaparib
[32] = at 0.0195 µM, OCI-C5x cells, with rucaparib 10 µM, 100% = cells with rucaparib alone
[33] = at 0.0195 µM, OCI-C5x cells, without rucaparib
[34] = at 0.0195 µM, OCI-P5x cells, with rucaparib 20 µM, 100% = cells with rucaparib alone
[35] = at 0.0195 µM, OCI-P5x cells, without rucaparib
[36] = at 0.0781 µM, OCI-C5x cells, with rucaparib 10 µM, 100% = cells with rucaparib alone
[37] = at 0.0781 µM, OCI-C5x cells, without rucaparib
[38] = at 0.0781 µM, OCI-P5x cells, with rucaparib 20 µM, 100% = cells with rucaparib alone
[39] = at 0.0781 µM, OCI-P5x cells, without rucaparib
[40] = at 0.313 µM, OCI-C5x cells, with rucaparib 10 µM, 100% = cells with rucaparib alone
[41] = at 0.313 µM, OCI-C5x cells, without rucaparib
[42] = at 0.313 µM, OCI-P5x cells, with rucaparib 20 µM, 100% = cells with rucaparib alone
[43] = at 0.313 µM, OCI-P5x cells, without rucaparib
[44] = at 1.25 µM, OCI-C5x cells, with rucaparib 10 µM, 100% = cells with rucaparib alone
[45] = at 1.25 µM, OCI-C5x cells, without rucaparib
[46] = at 1.25 µM, OCI-P5x cells, with rucaparib 20 µM, 100% = cells with rucaparib alone
[47] = at 1.25 µM, OCI-P5x cells, without rucaparib
[48] = at 5 µM, OCI-C5x cells, with rucaparib 10 µM, 100% = cells with rucaparib alone
[49] = at 5 µM, OCI-C5x cells, without rucaparib
[50] = at 5 µM, OCI-P5x cells, with rucaparib 20 µM, 100% = cells with rucaparib alone
[51] = at 5 µM, OCI-P5x cells, without rucaparib

COc1c(C)cnc(Cn2cnc3c(Cl)nc(N)nc32)c1C
active: AC50 [1] 0.525 µM | AC50 [2] 1.18 µM | AC50 [3] 0.187 µM | AC50 [4] 0.332 µM | AC50 [5] 1.05 µM | AC50 [6] 0.742 µM | AC50 [7] 1.05 µM | z-score [10, 18] 2.83 | viability [11, 23] 99.7% | viability [11, 29] 82.7% | viability [11, 38] 33.6% | viability [11, 39] 68.7% | viability [11, 40] 98.4% | viability [11, 42] 20.3% | viability [11, 43] 9.78% | viability [11, 44] 12.2% | viability [11, 45] 15.4% | viability [11, 46] 9% | viability [11, 47] 7.18% | viability [11, 48] 11.2% | viability [11, 49] 10.3% | viability [11, 50] 9.01% | viability [11, 51] 6.09%
0.0158: z-score [10, 19]
inactive: fold change [8, 14] 0.993 | plate-normalised HSF1 focus index [9] 1.16 | viability [11, 20] 115% | viability [11, 21] 104% | viability [11, 22] 111% | viability [11, 24] 122% | viability [11, 25] 111% | viability [11, 26] 116% | viability [11, 27] 110% | viability [11, 28] 123% | viability [11, 30] 122% | viability [11, 31] 118% | viability [11, 32] 125% | viability [11, 33] 111% | viability [11, 34] 128% | viability [11, 35] 121% | viability [11, 36] 133% | viability [11, 37] 137% | viability [11, 41] 127%
1960: cell count [8, 17]
1950: cell count [8, 16]
1.45: fold change [8, 15]
4.45: SSMD [9]
7350: cell count [9]

O=C(c1cncc(Br)c1)N1CCC(N2CCCC2)CC1
7820: cell count [8, 16]
-0.908: z-score [10, 19]
8800: cell count [8, 17]
active: AC50 [7] 13.2 µM
inactive: outcome [1] | outcome [2] | outcome [3] | outcome [4] | outcome [5] | outcome [6] | outcome [12] | fold change [8, 14] 0.889 | z-score [10, 18] -0.503
0.588: fold change [8, 15]

CC1(C)O[C@@H]2C[C@H]3[C@@H]4CCC5=CC(=O)C=C[C@]5(C)[C@H]4[C@@H](O)C[C@]3(C)[C@]2(C(=O)CO)O1
0.349: z-score [10, 19]
inactive: outcome [1] | outcome [2] | outcome [3] | outcome [4] | outcome [6] | outcome [13] | outcome [12] | z-score [10, 18] -0.574

CC(C)[C@H](C(=O)Nc1ccc(C(=O)NO)cc1)c1ccccc1
1610: cell count [8, 16]
7300: cell count [9]
1.7: fold change [8, 15]
inactive: fold change [8, 14] 0.834 | plate-normalised HSF1 focus index [9] 0.833 | viability [11, 20] 112% | viability [11, 21] 136% | viability [11, 22] 105% | viability [11, 23] 114% | viability [11, 24] 116% | viability [11, 25] 139% | viability [11, 26] 102% | viability [11, 27] 116% | viability [11, 28] 104% | viability [11, 29] 135% | viability [11, 31] 107% | viability [11, 32] 101% | viability [11, 33] 139% | viability [11, 35] 110% | viability [11, 37] 145%
active: AC50 [1] 1.86 µM | AC50 [2] 3.72 µM | AC50 [3] 1.87 µM | AC50 [4] 2.35 µM | AC50 [6] 1.32 µM | AC50 [13] 0.833 µM | viability [11, 30] 87.9% | viability [11, 34] 89.2% | viability [11, 36] 99.7% | viability [11, 38] 82.7% | viability [11, 39] 92.5% | viability [11, 40] 46.8% | viability [11, 41] 41.1% | viability [11, 42] 49.2% | viability [11, 43] 66.8% | viability [11, 44] 10.3% | viability [11, 45] 11% | viability [11, 46] 31.4% | viability [11, 47] 39.9% | viability [11, 48] 5.04% | viability [11, 49] 5.5% | viability [11, 50] 2.82% | viability [11, 51] 3.14%
-4.69: SSMD [9]
1930: cell count [8, 17]
